Source: PubChem BioAssay (National Center for Advancing Translational Sciences (NCATS))
Tb PGK inh: qHTS Assay to Find Inhibitors of Phosphoglycerate Kinase. Phosphoglycerate kinase, glycosomal (Trypanosoma brucei brucei), P07378. PGK/GAPDH coupled, Kinase-Glo luminescence, 60 min. Potency, µM (titrated, usually from 57.5 µM), inactives show top-dose activity change, negative = inhibition, hits mostly inhibitors. 380,000 compounds, 0.043% hits. AID 602233, 2012; further: on the % scale 0 is the no-effect control and ±100 the full control effect; nearly all actives have a fitted effect of over 60% in size
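Luminescent ATP detection (Kinase-Glo Plus) follows a 60-minute room-temperature incubation, with wells lacking PGK as controls. Buffer: 100 mM TEA (pH 7.6), 5 mM MgCl2, 0.01% Tween-20. Coupling enzyme GAPDH (100 nM final) supplies unstable 1,3-BPG in-well.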
PKM2 activator: qHTS Assay for Activators of Human Muscle isoform 2 Pyruvate Kinase; Pyruvate kinase PKM (Homo sapiens), P14618; purified PKM2, Kinase-Glo ATP luminescence, activation; response scale: 0% is enzyme alone, no compound; Potency, µM (doses to about 57.5 µM), for inactives: at the highest dose activation, most hits filed as activators; 260,000 compounds, 0.34% hits; further: on the % scale 0 is the no-effect control and ±100 the full control effect; nearly all actives have a fitted effect of over 55% in size
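Purified hPK-M2 (>95%) run at intermediate activity with 0.1 mM ADP and 0.5 mM PEP in 50 mM imidazole pH 7.2, KCl, MgCl2; 1 h room temperature. ATP formed read by Kinase-Glo luminescence; normalized to uninhibited and no-enzyme controls.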
Rango complex inh: qHTS Assay for Inhibitors of Rango (Ran-regulated importin-beta cargo) - Importin beta complex formation | Importin subunit beta-1 (Homo sapiens), Q14974 | Rango CFP/YFP FRET sensor + importin beta, 45 min | Potency, µM (series often up to 92.2 µM), for the others: top-dose inhibition of complex formation | 340,000 compounds, 0.031% hits | AID 540263, 2011; calls by dose curve;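 further: 0% = DMSO wells and 100% = buffer wells lacking importin beta; nearly all actives have a fitted effect of over 15% in size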
Target sequence (Q14974 whole entry, looked up): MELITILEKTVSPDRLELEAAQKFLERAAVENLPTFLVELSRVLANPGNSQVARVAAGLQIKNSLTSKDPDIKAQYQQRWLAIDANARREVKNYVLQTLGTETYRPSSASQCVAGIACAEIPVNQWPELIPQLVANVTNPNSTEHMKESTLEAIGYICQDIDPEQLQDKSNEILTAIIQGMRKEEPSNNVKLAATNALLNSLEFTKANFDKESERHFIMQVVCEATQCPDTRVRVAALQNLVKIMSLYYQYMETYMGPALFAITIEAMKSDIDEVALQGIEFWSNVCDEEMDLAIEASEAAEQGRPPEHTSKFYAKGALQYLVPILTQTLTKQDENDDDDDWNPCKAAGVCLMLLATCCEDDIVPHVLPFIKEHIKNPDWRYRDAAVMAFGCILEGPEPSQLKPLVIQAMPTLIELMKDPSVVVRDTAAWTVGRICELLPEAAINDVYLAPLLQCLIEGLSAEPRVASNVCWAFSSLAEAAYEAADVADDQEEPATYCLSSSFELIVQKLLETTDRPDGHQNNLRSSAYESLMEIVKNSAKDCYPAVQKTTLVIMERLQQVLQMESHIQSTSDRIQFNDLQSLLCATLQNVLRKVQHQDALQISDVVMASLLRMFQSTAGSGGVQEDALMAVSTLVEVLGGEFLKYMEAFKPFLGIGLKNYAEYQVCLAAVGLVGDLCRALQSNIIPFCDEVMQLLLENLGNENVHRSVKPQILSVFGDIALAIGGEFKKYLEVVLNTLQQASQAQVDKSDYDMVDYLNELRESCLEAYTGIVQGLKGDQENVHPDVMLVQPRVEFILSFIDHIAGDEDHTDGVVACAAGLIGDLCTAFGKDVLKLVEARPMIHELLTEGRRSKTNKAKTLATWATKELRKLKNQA
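FRET biosensor Rango (snurportin 1 IBB between N-terminal EYFP and C-terminal Cerulean), 50 nM in PBS/1 mM DTT/0.02% Tween-20/0.1% BSA, preincubated 5 min RT with compound; 0.125 microM importin beta added, 45 min RT, CFP/YFP FRET ratio read.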
Rango release inh: qHTS Assay for Inhibitors of RanGTP induced Rango (Ran-regulated importin-beta cargo) - Importin beta complex dissociation; 340,000 compounds, 0.071% hits; Biochemical FRET Rango-importin beta, RanGTP-induced dissociation; Potency, µM (series often up to 46.1 µM), for inactives: top-dose activity change, negative = inhibition; Snurportin-1 (Homo sapiens) + GTP-binding nuclear protein Ran (Homo sapiens) + Importin …; AID 540253, 2011; calls by dose curve; further: % of control where 0% means no effect; nearly all actives have a fitted effect of over 45% in size
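Rango FRET biosensor (snurportin-1 IBB flanked by N-terminal EYFP and C-terminal CFP10) at 0.1 uM, with 0.25 uM importin beta in PBS, 1mM DTT, 0.02% Tween-20, 0.1% BSA. 0.6 uM Ran, 2mM GTP and 0.2 uM RCC1 were then added for 45 min at room temperature. Inhibition read as loss of FRET rise.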
Tb PFK block: qHTS Assay to Find Inhibitors of T. brucei phosphofructokinase. 330,000 compounds, 0.17% hits. Potency, µM (top dose mostly 57.5 µM), for the others: top-dose activity, negative = inhibition, actives largely listed as inhibitors. T. brucei PFK, ADP-Glo luminescence. AID 485367, 2010;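 further: 0% = uninhibited 1x PFK enzyme wells and -100% = no-enzyme wells; nearly all actives have a fitted effect of over 60% in size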
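Luminescent ADP detection (ADP-Glo, two-step: ATP depletion then ADP-to-ATP conversion for luciferase) reported PFK activity after 45 min room-temperature reaction of 1.25 nM enzyme with 0.5 mM F6P and 0.1 mM ATP at pH 8.0.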
ELG1 repair inh: qHTS screen for small molecules that inhibit ELG1-dependent DNA repair in human embryonic kidney (HEK293T) cells expressing luciferase-tagged ELG1; AID 504467, 2011; HEK293T ELG1-luciferase reporter, luminescence, 16 h; DNA damage induced by 5-fluorouridine; Potency, µM (highest dose often 46.1 µM), inactives show at the highest dose activity change, negative = inhibition, hits mostly inhibitors; 330,000 compounds, 2.3% hits; further: on the % scale 0 is the no-effect control and ±100 the full control effect; nearly all actives have a fitted effect of over 55% in size
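Quantitative HTS, concentration-response format. 2,000 cells/well co-treated with 5-fluorouridine and compound, 16 hr in 5% CO2 at 37 °C; ONE-Glo luminescence read after 30 min.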
The depositor's hits bear a star; i = inactive; ? = inconclusive; . = no result given; [ ] = dose if it differs, or a comment. Only some compounds are listed: those with a hit (about 2.4% of all), similar ones and a draw of the others. Unless noted, the call rests on the fitted dose curve; in most records, active means well fitted curve in the direction sought with a large enough effect; inconclusive means small, poorly fitted or top-dose-only effect, or another doubt; inactive means no such curve, though single readings can be large; an effect the other way counts as inactive or inconclusive. Potency means the concentration at half of the fitted maximal effect.

SMILES	Tb PGK inh	PKM2 activator	Rango complex inh	Rango release inh	Tb PFK block	ELG1 repair inh
O=C1c2cc(Cl)ccc2OC2(CCNCC2)C12CC(c1ccc(Cl)cc1)=NO2 (stereo not given)	-4%	-16%	1%	14%	-20%	14%
CCC(=O)N1CCN(c2ccccc2NC(=O)c2ccc(-c3cccc([N+](=O)[O-])c3)o2)CC1	-1%	11%	6%	-6%	10%	9.2µM*
Cc1ccc(S(=O)(=O)/N=C2/C=C(Sc3ncn[nH]3)C(=O)c3ccccc32)c(C)c1	.	-27%	.	.	-14%	21µM*
C#CCN(CC=C)C(=O)c1ccc(OC2CCN(S(=O)(=O)N(C)C)CC2)cc1	-1%	-5%	3%	-8%	-2%	21µM*
CCCCN(CCCC)S(=O)(=O)c1ccc(NC(=O)c2cccs2)cc1	-12%	0%	?	-22%	-2%	23µM*
CC(=O)N1CCc2cc(S(=O)(=O)Nc3cccc(C(F)(F)F)c3)ccc21	-1%	25µM*	-1%	0%	4%	?
CCCCCCCC1=Cc2ccccc2C(C(C(=O)OC)C(=O)OC)N1C(=O)OC (stereo not given)	.	-14%[11.5 µM]	.	.	.	.
CCCn1c(NC(=O)CCNC(=O)c2ccccc2Cl)nc2ccccc21	-4%	.	-1%	8%	-6%	21µM*
CC(=O)N1CCOc2ccc(S(=O)(=O)NCC3CCC(C(=O)NCCC(C)C)CC3)cc21 (stereo not given)	-9%	.	2%	-15%	3%	?
Cc1[nH]c(C)c(S(=O)(=O)NCc2ccco2)c1C(=O)N1CCCCC1	-8%	.	-1%	0%	-1%	3%
Clc1ccc(-c2csc3ncnc(NCCN4CCOCC4)c23)cc1	7%	7%	-4%	-1%	-5%	18µM*
Cc1ccc(NC(=O)N2CCN(c3cc(-c4noc(C)n4)ccc3C)CC2)c(F)c1	-11%	.	.	.	.	.
Cc1ccc(C(=O)c2cn(Cc3ccccc3)c3nc(C)ccc3c2=O)cc1	-7%	.	.	.	.	.
CC(C)Cn1c(N)c(C(=O)COC(=O)c2ccccc2C(=O)c2ccccc2)c(=O)n(C)c1=O	-4%	.	0%	-6%	1%	16µM*
C[C@H](CO)N1C[C@H](C)[C@@H](CN(C)S(=O)(=O)c2ccccc2)Oc2ccc(NC(=O)Nc3ccc(C(F)(F)F)cc3)cc2C1=O	-10%	.	1%	5%	0%	21µM*
CC(C)C1NC(C(=O)O)Cc2c1[nH]c1ccccc21 (stereo not given)	-6%	1%	?	?	1%	-12%
COC(CNC(=O)c1ccc2nc(-c3ccccc3)c(-c3ccccc3)nc2c1)OC	-1%	-10%	0%	-2%	8%	?
Cn1c(=O)c(=O)n(C)c2cc(S(=O)(=O)N3CCN(c4ccccc4)CC3)ccc21	i	.	.	.	.	.
COc1ccc(C(C(=O)NC2CCCC2)N(C(=O)c2ccco2)c2cc3c(cc2C(C)=O)OCO3)cc1OC (stereo not given)	-2%	-1%	1%	-6%	-1%	6%
Cc1ccc(NC(=O)CN2C(=O)S/C(=C/c3ccc(-c4cc(C(=O)O)ccc4C)o3)C2=O)cc1C	20µM*	?	?	?	?	-15%
CC(C)c1ccc(/C=N/Nc2cc(N3CCOCC3)nc(N3CCOCC3)n2)cc1	i	12%	4%	13%	2%	?
CC1(CC(=O)Nc2ccccc2)NC(=S)N(c2ccccc2)N1 (stereo not given)	7%	2%	?	-6%	-14%	?
CC(OC(=O)CC1CCCC1)C(=O)Nc1ccc(Cl)cn1 (stereo not given)	-4%	.	3%	32%	0%	14%
CCNc1nc(NC(C)C)nc(OCCNS(=O)(=O)c2cc(C)ccc2C)n1	0%	0%	-1%	20%	2%	21µM*
CCN1C(=O)/C(=C\c2cn(CCC#N)nc2-c2ccc(F)cc2)SC1=S	-7%	-6%	5%	6%	-7%	15µM*
SMILES	Tb PGK inh	PKM2 activator	Rango complex inh	Rango release inh	Tb PFK block	ELG1 repair inh
Clc1ccccc1Cn1nnc2c(Nc3ccccc3)ncnc21	3%	18%	2%	2%	1%	-6%
COc1cccc(C(=O)NNS(=O)(=O)c2ccc(C)cc2)c1	-7%	-2%	-1%	6%	0%	-2%
COc1ccc(NC(=O)CC2Nc3cccc4cccc(c34)NC2=O)cc1 (stereo not given)	i	3%	?	-13%	5%	23µM*
COc1ccc2nc(/C(C#N)=C\c3ccc(Oc4ccc([N+](=O)[O-])cn4)cc3)[nH]c2c1	-3%	-6%	?	-24%	1%	-17%
c1cncc(-c2nc(N3CCOCC3)c3ccccc3n2)c1	i	14%	1%	3%	0%	-8%
NS(=O)(=O)c1ccc(CCNC(=O)c2ccc(C#CC3(O)CCCCC3)cc2)cc1	-2%	0%	2%	11%	-1%	6.5µM*
CCn1c(=O)n(CC)c2cc(N3CCCC3)c(NC(=O)Nc3cc(C)cc(C)c3)cc21	-8%	.	.	.	.	.
O=C(Nc1cc(S(=O)(=O)N2CCCCC2)ccc1Cl)c1ccccc1NS(=O)(=O)c1ccc(F)cc1	0%	3%	4%	-10%	0%	4.1µM*
CN(C)c1ccc(SC#N)cc1	-1%	0%	0%	1%	-12%	18µM*
CN(C)/C=C(\C(=O)c1ccccc1)c1nnnn1-c1ccccc1	5%	4%	-1%	4%	1%	-3%
COCCCNC(=O)C[C@H]1C[C@H](C(=O)N2CCCCC2)[C@@]2(CCc3ccccc3)c3[nH]c4ccc(Cl)cc4c3CCN2C1=O	-2%	.	-3%	-11%	1%	21µM*
CCN1CCN(c2nnc(-c3ccc(C)cc3)c3ccccc23)CC1	3%	.	3%	0%	2%	-13%
CCn1cc(C(=O)O)c(=O)c2cnc(N3CCN(C(=S)Nc4ccccc4C(F)(F)F)CC3)nc21	-1%	-5%	0%	6%	-1%	15µM*
